Source: PubChem BioAssay
nsP2pro primary – inhibitors of chikungunya virus nsP2 protease | actives 1.1% (n = 31,000) | Potency, µM (top dose mostly 24.9 µM), hits mostly inhibitors | FRET peptide cleavage, nsP2pro, fluorescence 1 h | Q8JUX6; also: nearly all actives have a fitted effect of over 60% in size
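Recombinant nsP2pro (150 nM) was preincubated with compound 15 min at room temperature in 10 mM Tris-HCl pH 8.0, 0.01% Tween 20. Peptide 2 FRET substrate (2.5 uM) was then added and fluorescence read after 1 h. Seven-point series, up to 25 uM.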
nsP2 cell sec – cell-based CHIKV nsP2 protease inhibition, secondary. shares compounds with nsP2pro primary. cell-based CHIKV nsP2 protease reporter assay. Potency, µM (titrated, usually from 51.1 µM), actives largely listed as inhibitors. actives 10% (n = 450). AID 1964100; also: nearly all actives have a fitted effect of over 70% in size
NSP2 full ctr – selectivity test for CHIKV nsP2 protease inhibitors: full-length NSP2; shares compounds with nsP2pro primary; Full-length CHIKV NSP2 protease enzymatic counterscreen; Potency, µM (top dose mostly 50.7 µM), hits mostly inhibitors; actives 39% (n = 410); also: nearly all actives have a fitted effect of over 65% in size
Furin counterscr – selectivity counter-screen for CHIKV nsP2 protease inhibitors: human furin. shares compounds with nsP2pro primary. Recombinant human furin enzymatic counterscreen, fluorogenic substrate. Potency, µM (highest dose often 50.6 µM), actives largely listed as inhibitors. actives 6% (n = 410)
NS23 peptide cs – blocks CHIKV nsP2 protease cleavage of endogenous NS2/3 peptide. Potency, µM (doses to about 51 µM), most hits filed as inhibitors. actives 34% (n = 410). shares compounds with nsP2pro primary. AID 1964103. Purified CHIKV nsP2 protease, endogenous NS2/3 peptide cleavage; also: nearly all actives have a fitted effect of over 55% in size
Papain cs – papain protease inhibition, counterscreen for nsP2pro inhibitors. actives 5% (n = 410). shares compounds with nsP2pro primary. Potency, µM (doses to about 51 µM), hits mostly inhibitors. purified papain protease activity, enzymatic inhibition
nsP2pro conf qHTS – confirmation of CHIKV nsP2 protease inhibitors. shares compounds with nsP2pro primary. CHIKV nsP2 protease enzymatic activity, qHTS. Potency, µM (top dose mostly 25.5 µM), hits mostly inhibitors. actives 43% (n = 410). AID 1964105; also: nearly all actives have a fitted effect of over 75% in size
HCV NS3 4A cs – selectivity counter-screen for CHIKV nsP2 protease inhibitors: HCV NS3/4A | shares compounds with nsP2pro primary | actives 20% (n = 410) | AID 1964106 | Potency, µM (titrated, usually from 50.9 µM), hits mostly inhibitors | HCV NS3/4A protease biochemical counterscreen; also: nearly all actives have a fitted effect of over 55% in size
A number is an active result. The sample as a whole holds a higher share of hits than the screen did. Calls follow the shape of the full dose curve.

What do the screens show for `C[N+](C)(C)CC(O)CC(=O)O` (stereo not drawn)?
nsP2pro primary: inactive

What do the screens show for `COc1ccc(-n2ncc3c2CCCC3NC(=O)c2cnc(C)cn2)cc1` (stereo not drawn)?
nsP2pro primary: inactive

Results for Cc1cnc(-c2ccccc2C(C)C)nc1N(C)Cc1ccc(-c2cccnc2)cc1 ?
nsP2pro primary: inactive

What do the screens show for `COc1ccc(CC(=O)N2CCC(c3n[nH]c(=O)n3Cc3ccc(F)cc3)CC2)cc1`?
nsP2pro primary: inactive

How did COc1ncc(-c2ccc3c(Nc4cc(Oc5cc(F)cc(F)c5)cc(C(=O)O)c4)c(S(=O)(=O)NC4CC4)cnc3c2)c(OC)n1 do in these assays?
nsP2pro primary: inactive

What do the screens show for `COC(=O)N[C@H](C(=O)N1CCC[C@H]1c1ncc(-c2ccc3c(c2)O[C@@H](c2ccccc2)n2c-3cc3cc(-c4cnc([C@@H]5CCCN5C(=O)[C@@H](NC(=O)OC)C(C)C)[nH]4)ccc32)[nH]1)C(C)C`?
nsP2pro primary: inactive

How did COCCCNC(=O)c1cnn(-c2ccc(F)cc2F)c1C1CCNCC1 do in these assays?
nsP2pro primary: inactive; nsP2 cell sec: inactive; NSP2 full ctr: 16µM; Furin counterscr: inactive; NS23 peptide cs: inconclusive; Papain cs: inactive; nsP2pro conf qHTS: inconclusive; HCV NS3 4A cs: inconclusive

What do the screens show for `CN(C)C(=S)SSC(=S)N(C)C`?
nsP2pro primary: 2.8µM; nsP2 cell sec: 25µM; NSP2 full ctr: 9.2µM; Furin counterscr: inactive; NS23 peptide cs: 9.2µM; Papain cs: inactive; nsP2pro conf qHTS: 1.6µM; HCV NS3 4A cs: inactive

What do the screens show for `COc1c(NS(=O)(=O)c2ccc(C)cc2)cccc1C(=O)Nc1nc(-c2ccccc2)cs1`?
nsP2pro primary: inactive

How did NC(=O)C1CCN(c2ncc(-c3ccc4c(c3)OCO4)s2)CC1 do in these assays?
nsP2pro primary: inactive

Results for O=C1COc2ccc(-c3cccc(O)c3)nc2CN1Cc1ccc(C(F)(F)F)cc1 ?
nsP2pro primary: inactive

What do the screens show for `O=C(Cc1ccccc1)NCc1ccnc2[nH]ccc12`?
nsP2pro primary: inactive

What do the screens show for `COC(=O)c1c(NC(=O)CCCOc2ccc(C)cc2)sc2c1C(C(=O)OC)CC2` (stereo not drawn)?
nsP2pro primary: 2.1µM; nsP2 cell sec: 18µM; NSP2 full ctr: inconclusive; Furin counterscr: inactive; NS23 peptide cs: 12µM; Papain cs: inactive; nsP2pro conf qHTS: 7.1µM; HCV NS3 4A cs: inactive

How did COC(=O)c1cccc(CNCC2=CC(C)(C)COc3ccc(OC)cc32)c1 do in these assays?
nsP2pro primary: inactive

Results for Cc1c(C(=O)OC2CCCCCC2)[nH]c2c1C(=O)CC(c1ccccc1Cl)C2 (stereo not drawn) ?
nsP2pro primary: inactive

How did c1nc(OCc2cnc[nH]2)c2cc(-c3ccc4c(c3)OCO4)ccc2n1 do in these assays?
nsP2pro primary: inactive

How did CC1=C2C3OC(=O)C(C)C3(O)CCC2(C)CCC1 (stereo not drawn) do in these assays?
nsP2pro primary: inactive

What do the screens show for `CCN1CC2(CCN(C(=O)c3cnc4c(O)cccn4c3=O)CC2)OC1=O`?
nsP2pro primary: inactive

How did CN(C)c1cc(CNCC(C)(C)C)c(O)c2c1C[C@H]1C[C@H]3[C@H](N(C)C)C(=O)C(C(N)=O)=C(O)[C@@]3(O)C(=O)C1=C2O do in these assays?
nsP2pro primary: inactive
